Measured values reported in PubChem BioAssay (NCATS).
Inconclusive results are not listed. Active and inactive are the calls of the source. Unless noted, calls come from the whole dose curve; as a rule, active = well fitted curve in the direction sought with a large enough effect; inconclusive = small, poorly fitted or top-dose-only effect, or another doubt; inactive = no such curve, though single readings can be large; an effect the other way counts as inactive or inconclusive.

Legend:
[1] = target: Lysosomal acid glucosylceramidase (Homo sapiens) (UniProt P04062); test: Glucocerebrosidase-p2 (AID 348; in the data active = potency below about 10 µM; note: potency is the fitted concentration of half-maximal effect); details: purified GBA, blue fluorogenic substrate, 40 min
Lysosomal acid glucosylceramidase (Homo sapiens), sequence (P04062 whole entry, looked up): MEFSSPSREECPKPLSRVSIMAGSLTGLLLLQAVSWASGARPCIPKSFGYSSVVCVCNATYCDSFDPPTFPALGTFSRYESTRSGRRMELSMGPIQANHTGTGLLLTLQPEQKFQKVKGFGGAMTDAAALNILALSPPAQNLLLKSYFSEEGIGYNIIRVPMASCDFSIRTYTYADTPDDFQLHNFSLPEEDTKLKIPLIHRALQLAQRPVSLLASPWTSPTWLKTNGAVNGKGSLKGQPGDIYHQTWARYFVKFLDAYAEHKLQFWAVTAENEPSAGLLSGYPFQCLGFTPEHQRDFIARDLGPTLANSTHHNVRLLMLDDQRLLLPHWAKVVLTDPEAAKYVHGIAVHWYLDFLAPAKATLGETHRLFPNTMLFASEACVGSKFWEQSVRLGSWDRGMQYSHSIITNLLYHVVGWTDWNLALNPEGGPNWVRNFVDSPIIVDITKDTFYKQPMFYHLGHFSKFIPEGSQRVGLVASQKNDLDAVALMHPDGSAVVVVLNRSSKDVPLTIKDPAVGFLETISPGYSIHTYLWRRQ
Procedure, shortened: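 Compounds titrated from 0.6 nM upwards against 0.2 nM enzyme in pH 5.9 citric acid/KH2PO4, taurocholate, tween-20; blue fluorogenic substrate 80 uM, 40 min room temperature, stopped and read Ex 365/Em 440 for AC50.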

[2] = AP1 Signaling Pathway (AID 357; active = well fitted curve in either direction with a large enough effect, not every such curve was filed as active;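 note: ME-180 reporter cells stimulated with EGF at its EC50 level; % is set by controls: 0 for no effect and ±100 for the full control effect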); details: ME-180 AP-1-bla reporter, EGF-induced, beta-lactamase ratio, 5 h; at 7.69 µM (top of the series) unless noted
Procedure, shortened: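 Read-out was the 460nm/530nm emission ratio (excitation 405nm) after CCF4 loading for 2.5 hours at room temperature. Cells carried an AP-1-driven beta-lactamase reporter, were stimulated with EC50 EGF plus compound for 5 hours, and AC50 values came from titrations.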

[3] = Stat Signaling Pathway (AID 446; active = well fitted curve in either direction with a large enough effect, not every such curve was filed as active;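 note: ME-180 cervical cancer cells given 40 pM IL-6 alongside compound; SIE-controlled beta-lactamase reporter measured as 460/530 nm FRET emission ratio; % is set by controls: 0 for no effect and ±100 for the full control effect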); details: ME-180 SIE beta-lactamase reporter, IL-6 stimulated, 5 h; at 7.69 µM (top of the series) unless noted
Procedure, shortened: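 ME-180 cells carrying a SIE-driven beta-lactamase reporter are stimulated with 40 pM IL-6 for 5 h at 37C in the presence of compound. The 460/530 nm FRET substrate ratio is read after 2.5 h at RT. Data are normalised to 300 pM IL-6 and to 125 nM JAK inhibitor controls.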

[4] = target: Glucocorticoid receptor (Homo sapiens) (UniProt P04150); test: GR-GFP Redistribution (AID 450;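 active = compounds whose dose series gives a full or clear partial fitted curve of increased nuclear translocation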; note: potency is the fitted concentration of half-maximal effect); details: U2OS GR-GFP nuclear translocation, laser cytometry, 2 h
Glucocorticoid receptor (Homo sapiens), sequence (P04150 whole entry, looked up, the tested form may be a part): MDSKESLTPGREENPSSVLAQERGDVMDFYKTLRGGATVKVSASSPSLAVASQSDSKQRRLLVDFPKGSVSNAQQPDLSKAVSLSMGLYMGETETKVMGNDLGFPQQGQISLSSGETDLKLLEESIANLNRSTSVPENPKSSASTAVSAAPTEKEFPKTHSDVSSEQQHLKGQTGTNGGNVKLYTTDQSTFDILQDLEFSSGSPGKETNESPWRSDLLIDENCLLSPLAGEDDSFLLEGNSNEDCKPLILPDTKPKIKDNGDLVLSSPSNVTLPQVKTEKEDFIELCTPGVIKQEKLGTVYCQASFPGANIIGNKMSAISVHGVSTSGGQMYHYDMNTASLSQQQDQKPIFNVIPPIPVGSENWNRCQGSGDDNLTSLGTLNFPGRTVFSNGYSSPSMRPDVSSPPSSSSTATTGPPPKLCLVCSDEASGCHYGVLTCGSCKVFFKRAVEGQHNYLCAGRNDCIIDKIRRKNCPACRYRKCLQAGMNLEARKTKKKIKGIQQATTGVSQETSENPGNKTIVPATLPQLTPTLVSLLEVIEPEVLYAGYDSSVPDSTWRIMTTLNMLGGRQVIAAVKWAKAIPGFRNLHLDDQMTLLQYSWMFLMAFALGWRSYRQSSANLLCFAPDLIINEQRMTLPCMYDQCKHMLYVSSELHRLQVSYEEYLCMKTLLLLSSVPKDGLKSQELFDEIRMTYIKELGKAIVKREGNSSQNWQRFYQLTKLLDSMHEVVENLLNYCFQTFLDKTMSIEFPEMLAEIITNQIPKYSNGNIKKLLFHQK

[5] = target: Glucocorticoid receptor (Homo sapiens) (UniProt P04150); test: GR-EFC Redistribution (AID 451; calls by dose curve; note: potency is the fitted concentration of half-maximal effect); details: CHO-K1 GR-EFC translocation, beta-gal luminescence, 2 h
Procedure, shortened: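 CHO-K1 cells stably expressing nuclear-localized β-gal enzyme acceptor and GR fused C-terminally to the enzyme donor fragment; ligand-driven nuclear translocation restores β-gal by complementation. Compounds titrated up to 46 uM final, 2 h at 37 °C; luminescence read.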

[6] = target: Mitogen-activated protein kinase 10 (Mus musculus) (UniProt Q61831); test: JNK3 AlphaScreen Assay (AID 530; active = well fitted curve in either direction with a large enough effect, not every such curve was filed as active;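 note: kinase came from lysate of stimulated human HepG2 cells; signal reports phosphorylation of biotinylated GST-cJun 1-79 at Ser73 with 10 µM ATP; % is set by controls: 0 for no effect and ±100 for the full control effect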); details: JNK3 lysate, c-Jun phosphorylation; series mostly up to 57.1 µM
Procedure, shortened: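 Inhibitors reduce antibody binding to phosphorylated biotin-cJun, lowering AlphaScreen luminescence. Lysates from HepG2 cells pre-activated by IL-1beta plus TNF-alpha supplied JNK3; compounds were titrated.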

[7] = target: 3',5'-cyclic-AMP phosphodiesterase 4B (Homo sapiens) (UniProt Q07343); test: qHTS Assay for Inhibitors of PDE-IV (AID 607; active = well fitted activation curve with a large enough effect in the main read-out, with a control signal flat, not every such curve was filed as active; note: % of control where 0% means no effect); details: HEK293 ACTOne CNG channel cells, membrane potential fluorescence; series mostly up to 22.9 µM
3',5'-cyclic-AMP phosphodiesterase 4B (Homo sapiens), sequence (Q07343 whole entry, looked up): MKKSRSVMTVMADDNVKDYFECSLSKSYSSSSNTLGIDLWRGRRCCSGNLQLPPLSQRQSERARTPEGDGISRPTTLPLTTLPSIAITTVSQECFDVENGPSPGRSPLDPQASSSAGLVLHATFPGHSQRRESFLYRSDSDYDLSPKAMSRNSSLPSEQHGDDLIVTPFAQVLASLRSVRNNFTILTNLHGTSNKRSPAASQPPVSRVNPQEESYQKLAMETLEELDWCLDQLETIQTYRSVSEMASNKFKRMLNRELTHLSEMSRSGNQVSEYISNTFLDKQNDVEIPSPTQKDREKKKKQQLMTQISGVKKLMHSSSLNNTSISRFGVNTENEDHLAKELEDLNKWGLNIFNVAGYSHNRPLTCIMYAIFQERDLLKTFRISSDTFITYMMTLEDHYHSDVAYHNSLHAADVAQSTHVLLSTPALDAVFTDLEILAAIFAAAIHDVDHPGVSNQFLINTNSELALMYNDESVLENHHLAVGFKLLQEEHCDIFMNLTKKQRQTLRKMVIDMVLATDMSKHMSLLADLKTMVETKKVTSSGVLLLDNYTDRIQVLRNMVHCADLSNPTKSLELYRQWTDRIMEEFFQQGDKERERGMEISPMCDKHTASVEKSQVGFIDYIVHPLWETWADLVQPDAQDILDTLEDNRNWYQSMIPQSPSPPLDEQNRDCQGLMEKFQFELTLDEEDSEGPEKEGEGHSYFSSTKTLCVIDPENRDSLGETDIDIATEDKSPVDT
Procedure, shortened: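 HEK293 ACTOne cells with CNG channel (1000/well), endogenous PDE4; membrane potential dye, compounds up to 22.9 uM final. Fluorescence Ex 535/Em 590; RO 20-1724 (100 uM final) as reference.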

[8] = target: Cytochrome P450 3A4 (Homo sapiens) (UniProt P08684); test: qHTS Assay for Activators of Cytochrome P450 3A4 (AID 885); details: recombinant CYP3A4, Luciferin-PPXE luminescence, 60 min; series mostly up to 57.1 µM; note: nearly all actives have a fitted effect of over 65% in size
Cytochrome P450 3A4 (Homo sapiens), sequence (P08684 whole entry, looked up): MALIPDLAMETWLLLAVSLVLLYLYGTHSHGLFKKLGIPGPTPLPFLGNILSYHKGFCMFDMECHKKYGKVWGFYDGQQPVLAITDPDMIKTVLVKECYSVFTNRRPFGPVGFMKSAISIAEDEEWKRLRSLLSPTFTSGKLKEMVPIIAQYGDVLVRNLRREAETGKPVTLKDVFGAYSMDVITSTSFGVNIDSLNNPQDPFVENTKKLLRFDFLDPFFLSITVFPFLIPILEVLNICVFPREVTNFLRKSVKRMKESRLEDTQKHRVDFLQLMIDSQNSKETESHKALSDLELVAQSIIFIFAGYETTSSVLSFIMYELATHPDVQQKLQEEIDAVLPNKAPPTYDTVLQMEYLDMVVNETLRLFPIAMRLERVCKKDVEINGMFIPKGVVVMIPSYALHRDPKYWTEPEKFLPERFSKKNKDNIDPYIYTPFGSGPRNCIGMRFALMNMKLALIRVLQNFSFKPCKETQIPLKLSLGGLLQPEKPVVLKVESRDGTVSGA
Procedure, shortened: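 Human CYP3A4 (20 nM) with Luciferin-PPXE at 25 uM (its KM) in 200 mM KPO4; 10 min compound preincubation, then NADPH regeneration and 60 min reaction at RT. Luciferin read by luminescence; normalized to 57 uM ketoconazole full inhibition.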

[9] = Counterscreen qHTS for small molecule stabilizers of the endoplasmic reticulum resident proteome: GLuc-NoTag assay (AID 1508627); details: Gaussia luciferase NoTag secretion counterscreen, luminescence, thapsigargin 100 nM for final 4 h; series mostly up to 76.4 µM;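 note: SH-SY5Y cells given compound then 100 nM thapsigargin to empty ER calcium; 0% = thapsigargin alone and -100% = DMSO vehicle control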
Procedure, shortened: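 SH-SY5Y cells stably expressing constitutively secreted GLuc (no SERCaMP tag) were pre-incubated 5 h, treated with compound for 19 h, then 100 nM thapsigargin for 4 h at 37C; medium GLuc read by coelenterazine luminescence.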

[10] = Confirmatory qHTS for small molecule stabilizers of the endoplasmic reticulum resident proteome: Secreted ER Calcium Modulated Protein (SERCaMP) assay (AID 1508628); details: SERCaMP secreted luciferase ER calcium/proteostasis reporter; series mostly up to 76.3 µM; note: nearly all actives have a fitted effect of over 40% in size; note: potency is the fitted concentration of half-maximal effect
Procedure, shortened: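 SH-SY5Y cells stably expressing GLuc-SERCaMP, treated 16 h with compound (primary 1.53, 7.67, 38.3 uM; confirmation 11 concentrations, up to 76.6 uM), then 100 nM thapsigargin for 4 h. Secreted Gaussia luciferase in medium read by coelenterazine luminescence.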

[11] = NFAT Signaling Pathway (AID 444; active = well fitted curve in either direction with a large enough effect, not every such curve was filed as active;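 note: carbachol stimulus at about its EC50 of 1 µM final; % is set by controls: 0 for no effect and ±100 for the full control effect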); details: Jurkat NFAT-bla M1, carbachol, beta-lactamase ratio, 5 h; at 7.69 µM (top of the series) unless noted
Procedure, shortened: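 Jurkat cells carrying an NFAT-driven β-lactamase reporter and co-transfected muscarinic M1 receptor were treated with compound plus carbachol (1 uM final, an EC50 level) for 5 h at 37 °C. CCF4 loading followed for 1 h at RT; 460/530 nm ratio gave %activity.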

[12] = qHTS Assay for Lipid Storage Modulators (AID 1519; calls by dose curve); details: Drosophila S3 cells, BODIPY lipid droplet/cell ratio, laser cytometry, cells loaded with oleic acid; for activity change, negative = inhibition: at 57.5 µM (top of the series)
Procedure, shortened: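 Cells seeded at 5,000 per well were treated with compounds over a concentration series and loaded with oleic acid (400 uM, as added). Lipid droplet fluorescence (488 nm excitation, 500-530 nm channel) was read by laser-scanning cytometry and normalized to 20 uM Triacsin C.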

[13] = target: Dual specificity protein kinase CLK4 (Homo sapiens) (UniProt Q9HAZ1); test: qHTS Assay for Inhibitors of CDC-like Kinase 4 (Kinase-Glo Assay) (AID 1770); details: recombinant Clk4, Kinase-Glo ATP depletion luminescence; series mostly up to 66.7 µM; note: % is set by controls: 0 for no effect and ±100 for the full control effect; nearly all actives have a fitted effect of over 65% in size
Dual specificity protein kinase CLK4 (Homo sapiens), sequence (Q9HAZ1 whole entry, looked up): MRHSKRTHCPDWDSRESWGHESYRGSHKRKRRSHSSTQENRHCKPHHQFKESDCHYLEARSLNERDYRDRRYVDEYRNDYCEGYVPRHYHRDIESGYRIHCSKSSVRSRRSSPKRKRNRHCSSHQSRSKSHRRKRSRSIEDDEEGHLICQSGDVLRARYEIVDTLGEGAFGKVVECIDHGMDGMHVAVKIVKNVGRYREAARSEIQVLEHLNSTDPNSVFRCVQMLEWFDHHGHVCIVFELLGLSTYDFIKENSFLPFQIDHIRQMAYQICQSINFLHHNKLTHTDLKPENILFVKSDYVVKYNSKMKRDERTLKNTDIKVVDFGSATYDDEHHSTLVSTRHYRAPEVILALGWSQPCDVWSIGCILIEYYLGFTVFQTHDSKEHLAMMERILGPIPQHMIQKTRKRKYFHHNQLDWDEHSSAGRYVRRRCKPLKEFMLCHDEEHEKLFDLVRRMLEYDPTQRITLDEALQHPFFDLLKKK
Procedure, shortened: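 Recombinant human Clk4 (25 nM) phosphorylated RS repeat peptide (100 uM) with 1 uM ATP in Tris pH 7.5/MgCl2/EGTA/DTT/Triton buffer for 4.5 h at room temperature. Residual ATP was quantified by Kinase-Glo luciferase luminescence.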

[14] = target: Dual specificity protein kinase CLK4 (Homo sapiens) (UniProt Q9HAZ1); test: qHTS Assay for Inhibitors of CDC-like Kinase 4 (ADP-Glo Assay) (AID 1771); details: recombinant CLK4, ADP-Glo luminescence; series mostly up to 80 µM; note: % is set by controls: 0 for no effect and ±100 for the full control effect; nearly all actives have a fitted effect of over 70% in size
Procedure, shortened: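 Luminescence from ADP-Glo reports ADP produced by 25 nM Clk4 acting on 100 uM RS repeat peptide with 1 uM ATP over 1 hr at room temperature; residual ATP is depleted before ADP is converted to ATP for detection.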

[15] = target: Dual specificity protein kinase CLK4 (Homo sapiens) (UniProt Q9HAZ1); test: qHTS Assay for Inhibitors of CDC-like Kinase 4 (ADP-FP Assay) (AID 1795); details: Transcreener ADP fluorescence polarization; series mostly up to 50 µM; note: % is set by controls: 0 for no effect and ±100 for the full control effect; nearly all actives have a fitted effect of over 60% in size
Procedure, shortened: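 Recombinant human Clk4 (6.25 nM) phosphorylated RS repeat peptide (100 uM) with 1 uM ATP in Tris pH 7.5/MgCl2/EGTA/DTT/Triton buffer for one hour. ADP was quantified by Transcreener competitive fluorescence polarization against an ADP calibration curve.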

[16] = target: Ubiquitin carboxyl-terminal hydrolase 1 (Homo sapiens) (UniProt O94782); test: Inhibitors of USP1/UAF1: Pilot qHTS (AID 504865); details: purified USP1/UAF1, Ub-rhodamine cleavage fluorescence; series mostly up to 54.9 µM;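 note: rhodamine fluorescence freed from ubiquitin-rhodamine substrate followed over time; top concentration of the series differs between compounds; % is set by controls: 0 for no effect and ±100 for the full control effect; nearly all actives have a fitted effect of over 35% in size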
Ubiquitin carboxyl-terminal hydrolase 1 (Homo sapiens), sequence (O94782 whole entry, looked up): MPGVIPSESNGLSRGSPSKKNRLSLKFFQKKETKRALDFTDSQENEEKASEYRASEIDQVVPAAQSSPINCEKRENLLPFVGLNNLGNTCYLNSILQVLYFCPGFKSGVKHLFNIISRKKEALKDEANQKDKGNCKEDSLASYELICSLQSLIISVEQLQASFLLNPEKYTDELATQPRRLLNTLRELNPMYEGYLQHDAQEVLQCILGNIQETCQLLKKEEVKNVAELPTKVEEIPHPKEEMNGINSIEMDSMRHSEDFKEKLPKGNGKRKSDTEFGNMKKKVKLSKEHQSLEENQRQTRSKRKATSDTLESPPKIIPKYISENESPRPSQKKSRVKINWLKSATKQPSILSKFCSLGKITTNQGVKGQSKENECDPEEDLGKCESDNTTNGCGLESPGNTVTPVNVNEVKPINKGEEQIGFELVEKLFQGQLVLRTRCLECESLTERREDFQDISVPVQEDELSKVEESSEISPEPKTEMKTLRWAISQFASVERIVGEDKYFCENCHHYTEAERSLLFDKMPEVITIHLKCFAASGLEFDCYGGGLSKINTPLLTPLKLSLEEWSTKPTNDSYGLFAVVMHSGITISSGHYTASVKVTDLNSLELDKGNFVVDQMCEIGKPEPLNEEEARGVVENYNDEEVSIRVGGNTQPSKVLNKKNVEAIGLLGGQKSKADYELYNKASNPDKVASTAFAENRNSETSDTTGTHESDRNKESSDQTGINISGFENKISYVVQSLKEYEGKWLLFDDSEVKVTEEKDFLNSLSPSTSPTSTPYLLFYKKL
Procedure, shortened: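 USP1/UAF1 complex (1nM) preincubated with compound 15 min at room temperature, then Ub-Rho substrate (150nM final) added. Fluorescence read kinetically at 480/540 nm, 6 reads every 60 seconds. Buffer: 50mM HEPES pH 7.8, 0.5mM EDTA, 0.1 mg/ml BSA, 1mM TCEP, 0.01% Tween-20.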

[17] = Cell Viability qHTS for small molecule stabilizers of the endoplasmic reticulum resident proteome (AID 1508629); details: cell viability counter-screen, 100 nM thapsigargin for final 4 h
[18] = target: Cytochrome P450 1A2 (Homo sapiens) (UniProt P05177); test: p450-cyp1a2 (AID 410; calls by dose curve; note: potency is the fitted concentration of half-maximal effect;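 for activity change, negative = inhibition: -100% = full effect of reference inhibitor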); details: recombinant CYP1A2, luciferin-ME demethylation, luminescence; series mostly up to 57 µM
Cytochrome P450 1A2 (Homo sapiens), sequence (P05177 whole entry, looked up): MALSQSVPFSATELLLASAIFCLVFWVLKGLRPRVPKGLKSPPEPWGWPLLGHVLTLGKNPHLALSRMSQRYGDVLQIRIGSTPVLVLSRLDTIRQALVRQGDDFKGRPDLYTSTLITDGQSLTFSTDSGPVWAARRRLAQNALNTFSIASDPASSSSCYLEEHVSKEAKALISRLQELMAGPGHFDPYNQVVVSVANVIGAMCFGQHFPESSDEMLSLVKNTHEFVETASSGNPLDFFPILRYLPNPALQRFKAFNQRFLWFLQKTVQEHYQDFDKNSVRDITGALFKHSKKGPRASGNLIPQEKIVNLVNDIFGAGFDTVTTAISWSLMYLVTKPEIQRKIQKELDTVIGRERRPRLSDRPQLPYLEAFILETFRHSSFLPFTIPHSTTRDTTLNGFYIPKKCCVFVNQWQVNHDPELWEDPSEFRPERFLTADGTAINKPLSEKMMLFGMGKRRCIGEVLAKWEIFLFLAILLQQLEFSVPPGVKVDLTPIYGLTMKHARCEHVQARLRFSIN
Procedure, shortened: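 Luminescent readout of luciferin formed from Luciferin-ME by human CYP1A2; data normalized against complete inhibition by 57 uM furafylline. Enzyme 20nM, substrate 100uM at Km, 100mM KPO4 buffer, 60 min reaction at room temperature.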

[19] = Confirmation and Secondary Assay for Modulators of Hemoglobin Beta Chain Splicing at IVS2 654 locus (AID 910); details: HeLa EGFP-654 splicing reporter, GFP fluorescence, 48 h; series mostly up to 38.3 µM;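 note: per-well total GFP intensity by laser scanning cytometry after 2-day treatment; % of control where 0% means no effect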
Procedure, shortened: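 HeLa cells stably carrying EGFP interrupted by mutant beta-globin IVS2-654 intron (CMV-driven) were treated with compound for 2 days at 37C; corrected splicing was scored as total peak GFP intensity per well (488 nm excitation, 500-520 nm emission).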

[20] = Confirmation and Secondary Assay for Modulators of Hemoglobin Beta Chain Splicing at IVS2 705 locus (AID 930); details: HeLa EGFP-705 splicing reporter, GFP fluorescence, 48 h; series mostly up to 38.3 µM;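 note: HeLa cells stably expressing the EGFP-705 splicing reporter; GFP fluorescence per well restored by corrected splicing of the IVS2-705 intron in EGFP; % of control where 0% means no effect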
Procedure, shortened: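 HeLa IVS2-705 EGFP reporter cells, 500/well, compound 2 d at 37C; correct splicing yields fluorescent EGFP. Control: 500 nM antisense PNA. Read-out: total peak GFP intensity.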

[21] = qHTS Assay for Identification of Small Molecule Agonists for Hypoxia Response Element Signaling Pathway (AID 914; active = well fitted activation curve with a large enough effect in the signal ratio, with a control signal flat, not every such curve was filed as active; the % refers to the signal ratio; note: potency is the fitted concentration of half-maximal effect); details: ME-180 (cervical carcinoma) HRE-bla reporter, beta-lactamase ratio, CoCl2, 17 h; activation: stronger effect = higher value
Procedure, shortened: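 HRE-bla ME-180 assay for agonist-like enhancement of an EC50 CoCl2 stimulus: 17 h at 37 degrees Celsius, CCF4 for 2.5 h, ratiometric 460/530 nm signal converted to %Activity and fitted to AC50.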

[22] = measured here: cell count channel max response
[23] = measured here: lipid channel max response

O=c1cnc2cnc(N3CCNCC3)nc2n1Cc1cccs1
inactive: Potency [1] > 11.4 µM | activity change, negative = inhibition [2] -4.82% | activity, negative = inhibition [3] 0.322% | Potency [4] > 9.22 µM | Potency [5] > 46 µM | outcome [6] | Potency [7] | Potency [8] | Potency [9]
active: Potency [10] 31.6 µM

COc1ccc(Oc2ncc3nc(-c4cccs4)c(=O)n(CCC#N)c3n2)cc1
inactive: Potency [1] > 11.4 µM | activity change, negative = inhibition [2] -1.5% | activity change, negative = inhibition [11] -5.68% | activity, negative = inhibition [3] -11.5% | Potency [4] > 9.22 µM | outcome [6] | Potency [7] | activity change, negative = inhibition [12] 2.6% | Potency [13] | Potency [14] | Potency [15] | Potency [16] | Potency [9] | max response [17] 18.3%
10.8%: max response [12, 22] | max response [12, 23]

Cc1nc2cnc(N3CCN(C)CC3)nc2n(Cc2ccc(F)cc2)c1=O
1.24%: max response [12, 23]
inactive: Potency [1] > 11.4 µM | activity change, negative = inhibition [2] 1.11% | Potency [18] | activity change, negative = inhibition [11] -12.3% | activity, negative = inhibition [3] -4.86% | Potency [4] > 9.22 µM | Potency [5] > 46 µM | outcome [6] | Potency [7] | Potency [8] | activity change, negative = inhibition [12] 3.55% | Potency [13] | Potency [15] | Potency [16] | Potency [9] | Potency [10]
-0.123%: max response [12, 22]

CCCCCCCCCCCCc1ccccc1O
inactive: Potency [9] | max response [17] 11.8%

CN1CCN(c2nc(-c3cccc(C#N)c3)nc3ccccc23)CC1
7.86%: max response [12, 23]
active: Potency [18] 1.58 µM | Potency [10] 12.6 µM
inactive: Potency [1] > 11.4 µM | activity change, negative = inhibition [2] 9.54% | activity change, negative = inhibition [11] -2.42% | activity, negative = inhibition [3] 21.4% | Potency [5] > 46 µM | outcome [6] | outcome [19] | outcome [20] | activity change, negative = inhibition [12] 8.44% | Potency [9]
3.27%: max response [12, 22]

CN1CCN(c2ncc3nc(-c4ccccc4)c(=O)n(-c4ccccc4)c3n2)CC1
inactive: Potency [1] > 11.4 µM | Potency [4] > 9.22 µM | Potency [5] > 46 µM | outcome [6] | Potency [7] | Potency [9]
active: Potency [21] 3.16 µM | Potency [10] 25.1 µM

N#CCCn1c(=O)c(-c2ccc(Cl)cc2)nc2cnc(OCc3ccccc3)nc21
16.3%: max response [12, 23]
inactive: Potency [1] > 11.4 µM | activity, negative = inhibition [3] 1.91% | Potency [4] > 9.22 µM | Potency [5] > 46 µM | outcome [6] | activity change, negative = inhibition [12] 5.27% | Potency [9] | Potency [10]
active: Potency [18] 2 µM
8.68%: max response [12, 22]
